Laboratory results from PubChem BioAssay (Tox21).
Records with an inconclusive call do not appear. Values without a mark were called inactive. The source made the active and inactive calls. Calls come from the whole dose curve; as a rule, active = well fitted cell-killing curve with a large enough effect in the repeat runs; inconclusive = weak or mixed curves, or effect the other way; inactive = flat fitted curve, though single readings scatter.

Experiment: qHTS RealTime-Glo MT Cell Viability Assay in HEK293 cells - 40 hour (AID 1224874); note: nearly all actives have a fitted effect of over 50% in size
Conditions: RealTime-Glo luminescence; max response: hits give low values
Source text: U.S. Tox21 Program National Center for Advancing Translational Sciences [NCATS] NIH Chemical Genomics Center [NCGC] U.S. Environmental Protection Agency [EPA] National Institutes of Environmental Health Sciences [NIEHS] National Toxicology Program [NTP] U.S. Food and Drug Administration [FDA] Tox21 Assay Overview: Measure of cell viability is critical in the cell-base assay. Analysis of cell viability is necessary for the characterization of cell responses to cytotoxic drugs and environmental stress. A RealTime-Glo MT Cell Viability Assay to monitor cell viability in real time of continues cell culture during 40 hours of compound treatment was used to screen Tox21 10K library compounds in Hek293 cells. The RealTime-Glo MT Cell Viability Assay is a nonlytic, homogeneous, bioluminescent method to measure cell viability in real time using a simple, plate-based method. The assay involves adding NanoLuc luciferase and a cell-permeant prosubstrate to cells in culture. Viable cells reduce the proprietary prosubstrate to generate a substrate for NanoLuc luciferase. This substrate diffuses from cells into the surrounding culture medium, where it is rapidly used by the NanoLuc Enzyme to produce a luminescent signal. The signal correlates with the number of viable cells, making the assay well suited for cytotoxicity studies.
Tox21 Assay Protocol Summary: The mixture of Hek293 cell suspension and reagents were dispensed at 600cells/6 ul/well in 1536-well tissue culture treated black solid bottom plates using a Multidrop dispenser. After the assay plates were incubated at a 37 C/5% CO2 incubator for 5 hours, 23 nL of compounds dissolved in DMSO, positive and negative controls was transferred to the assay plate by a pintool work station. The plates were incubated at 37 C for 40 hours. The luminescence intensity were measured at 0h, 8h, 16h, 24h, 32h and 40h time points using ViewLux plate reader during compound treatment.
% is set by controls: 0 for no effect and ±100 for the full control effect; potency is the fitted concentration of half-maximal effect.

| Compound | Potency | max response |
| --- | --- | --- |
| O=[N+]([O-])c1cc(C2CCCCC2)c(O)c([N+](=O)[O-])c1 | 12.3 µM (active) |  |
| Oc1cccc(O)c1O |  | 1.23% |
| C[C@@H](O)[C@H]1C(=O)N2C(C(=O)O)=C([C@H]3CCCO3)S[C@H]12 |  | 5.96% |
| O=C(CCCN1CC=C(n2c(=O)[nH]c3ccccc32)CC1)c1ccc(F)cc1 | 9.52 µM (active) |  |
| CCC1NC(=O)c2cc(S(N)(=O)=O)c(Cl)cc2N1 (stereo not given) |  | 6.45% |
| C=C1c2cccc(O)c2C(O)=C2C(=O)[C@]3(O)C(O)=C(C(N)=O)C(=O)[C@@H](N(C)C)[C@@H]3[C@@H](O)[C@H]12 |  | 3.62% |
| NC(=O)c1ccncc1 |  | 6.51% |
| OC[C@H]1O[C@@H](n2cnc3c(=S)nc[nH]c32)[C@H](O)[C@@H]1O | 21.3 µM (active) |  |
| C1COC1 |  | 6.53% |
| CC(C)(C)CC(=O)OCC(=O)[C@@]1(O)CC[C@H]2[C@@H]3CCC4=CC(=O)C=C[C@]4(C)[C@H]3[C@@H](O)C[C@@]21C | 19 µM (active) |  |
| C[C@@H](CN(C)C)CN1c2ccccc2Sc2ccccc21 | 23.9 µM (active) |  |
| N#CCc1ccc(Cl)cc1Cl |  | -14.5% |
| CCCC(=O)C(=O)O |  | 13.4% |
| Oc1cc2c(cc1O)[C@H]1c3ccc(O)c(O)c3OC[C@@]1(O)C2 |  | -26.5% |
| OC1(c2ccccc2)CCNCC1 |  | 5.53% |
| CC1CC(OC(=O)C(O)c2ccccc2)CC(C)(C)N1C (stereo not given) |  | 0.136% |
| CC(C)C[C@H](NC(=O)[C@H](CCc1ccccc1)NC(=O)CN1CCOCC1)C(=O)N[C@@H](Cc1ccccc1)C(=O)N[C@@H](CC(C)C)C(=O)[C@@]1(C)CO1 | 0.0268 µM (active) |  |
| CCCCCCCCCI |  | -1.11% |
| CC(=O)Oc1ccc([N+](=O)[O-])cc1CCl | 3.47 µM (active) |  |
| NNC(=O)CP(=O)(c1ccccc1)c1ccccc1 |  | -3.49% |

| Compound | Potency | max response |
| --- | --- | --- |
| C[C@@H](O[C@H]1OCCN(Cc2n[nH]c(=O)[nH]2)[C@H]1c1ccc(F)cc1)c1cc(C(F)(F)F)cc(C(F)(F)F)c1 | 16.9 µM (active) |  |
| CN1C(=O)OC(C)(C)C1=O |  | 0.839% |
| CCCCN(CCCC)C(C(N)=O)c1ccc(OC)cc1 (stereo not given) |  | -24.8% |
| CCCCC(CC)CN (stereo not given) |  | 4.35% |
| Cc1cc(C)c(N)cc1C |  | 1.12% |
| CCC(C)COC(C)=O (stereo not given) |  | 12% |
| CCOC(=O)/C=C/C(=O)OCC |  | 11.5% |
| CC(C)=CC(=O)C=C(C)C |  | 9.12% |
| OCCOCC#CCOCCO |  | 7.98% |
| N#[N+]c1ccc2c(S(=O)(=O)[O-])cccc2c1O |  | -19.6% |
| O=C(CCc1ccc(O)cc1)c1c(O)cc(O)cc1O | 39.8 µM (active) |  |
| C[C@@H]1CN(CCCn2c3ccccc3c3ccccc32)C[C@H](C)N1 | 23.9 µM (active) |  |
| O=C(O)C[C@H](NC(=O)OCc1ccccc1)C(=O)O |  | -0.276% |
| C/C=C\C/C=C/CCCCCCCCOC(C)=O |  | -25.6% |
| Nc1cccc2c1CN(C1CCC(=O)NC1=O)C2=O (stereo not given) |  | 2.81% |
| CC(O)c1ccccc1 (stereo not given) |  | 19.3% |
| O=C(OC(=O)c1ccccc1)c1ccccc1 |  | 6.21% |
| Nc1ncnc2c1ncn2[C@H]1CC[C@@H](CO)O1 |  | 18.9% |
| CCC(C)(C)OC |  | 7.38% |
| CC(C)COCC(CN(Cc1ccccc1)c1ccccc1)N1CCCC1 (stereo not given) | 10.7 µM (active) |  |
